Screening data from PubChem BioAssay.
VACV mCherry inh – inhibitors of vaccinia virus infection (mCherry reporter signal); Vaccinia virus mCherry reporter infection, fluorescence; Potency, µM (series often up to 36.5 µM), actives largely listed as inhibitors; 310,000 compounds, 0.63% hits; calls by dose curve; tested in A549 cells; also: nearly all actives have a fitted effect of over 35% in size
FMDV inh – antivirals against foot and mouth disease virus | FMDV antiviral cell-based qHTS | Potency, µM (highest dose often 57.9 µM), usual class: inhibitors | 410,000 compounds, 1.2% hits | AID 1159524; calls by dose curve; tested in HEK293T cells; also: read-out not given here; nearly all actives have a fitted effect of over 45% in size
Vaccinia Venus – vaccinia inhibition (Venus reporter); Vaccinia virus Venus reporter expression, fluorescence; Potency, µM (doses to about 36.5 µM), hits mostly inhibitors; 330,000 compounds, 0.46% hits; calls by dose curve; tested in A549 cells; also: nearly all actives have a fitted effect of over 30% in size
HCV inhibitor – inhibitors of hepatitis C virus infection; Huh7.5.1 HCVcc-Cre infection, luciferase reporter, 44 h; Potency, µM (series often up to 41.8 µM), usual class: inhibitors; 340,000 compounds, 3.4% hits; AID 651820; active = well fitted inhibition curve with a large enough effect; inconclusive = small, poorly fitted or top-dose-only effect, or another doubt; inactive = no such curve, though single readings can be large or run the other way
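1,000 cells/well; 4 h culture; + compound; + HCVcc-Cre (~0.5 moi); 44 h; luciferase substrate, RT 15 min; read 15 sec.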
HCMV inh – human cytomegalovirus inhibition. HFF cells, HCMV-luciferase reporter, 72 h; active compounds read low. activity change, negative = inhibition, % at 57.5 µM. 410,000 compounds, 4.5% hits. AID 1259415; in the data active = activity change below about -60%; inconclusive = no clear call, values can overlap the other calls; inactive = above about -39%
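Luciferase read-out from HCMV-luciferase-infected HFFs (MOI 1 PFU/cell) 72 h post infection at 37C; compounds added after 16 h cell attachment; activity normalized between buffer-only basal and Salinomycin (10uM) inhibitor controls.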
A number is an active result; 0 = inactive; ? = inconclusive; - = no result given; ! = not active in a repeat; [ ] = remark or other dose. Sampled rows, rich in hits. Any-hit rate of the full collection: about 7.3%.

SMILES	VACV mCherry inh	FMDV inh	Vaccinia Venus	HCV inhibitor	HCMV inh
COc1ccccc1Nc1c2c(nc3ccc(NC(=O)/C=C/c4cccc(OC)c4OC)cc13)CCCC2	?	0	?	-	-99
COc1cc(CNCCc2ccccc2)cc(Cl)c1OCc1ccccc1	10µM	?	?	?	0
CCOc1c(/C=C(\C#N)C(N)=O)c2ccccc2n1CC	0	?	0	?	-67.3
CCOC(=O)c1c(NC(=O)Nc2ccc(F)cc2)sc(C(=O)N(C)C)c1C	0	0	0	-	0
COc1ccc(OC)c(-c2cc(Cl)c3c(c2)CC(CNC(=O)c2cnn4cccnc24)O3)c1 (configuration not stated)	0	0	0	-	-
Cc1ccc(/C=C2\SC(=S)N(CCCC(=O)NNC(=O)c3ccccc3O)C2=O)cc1	-	8.9µM	-	?	-93
CC(=O)Nc1ccc(Nc2ccc(S(=O)(=O)C(F)(F)F)cc2[N+](=O)[O-])cc1	0	0	0	0	-97
CCOC(=O)c1c(-c2ccc(Br)cc2)csc1NC(=O)c1ccc(C(C)(C)C)cc1	0	0	0	-	0
Cc1ccc(NC(=O)C(=O)NCC(c2ccc3c(c2)OCO3)N2CCN(C)CC2)cc1C (configuration not stated)	0	0	0	-	0
c1csc(-c2nc3ccccn3c2NC2CCCCC2)c1	0	?	0	0	0
CC(=O)c1ccccc1OCCOc1ccccc1C(C)=O	-	0	-	0	0
O=C1CCCC2=C1C1(CCCC1)N=C(Nc1nc3cc(-c4ccccc4)ccc3o1)N2	-	?	-	-	0
Cc1ccc(C(=O)/C=C/c2ccc(Br)cc2)o1	-	0	-	?	0
CN1/C(=C\C=Nc2ccccc2)C(C)(C)c2ccccc21	0	?	0	0	?
COc1ccc(C2NC(c3ccc4c(c3)OCO4)=CC(c3ccccc3O)N2)cc1OC (configuration not stated)	0	-	0	-	-
CCOc1ccccc1NC(=O)Cc1csc(COc2cccc(C)c2)n1	0	?	0	-	?
CC(Oc1ccc(F)cc1)C(=O)Nc1ccc2ccccc2c1 (configuration not stated)	-	0	-	?	-67
OCC1COC(c2ccccc2)=N1 (configuration not stated)	-	-	-	-	0
Cc1ccc(C)c(S(=O)(=O)N2CCCOC2CNC(=O)C(=O)NCCc2ccccc2)c1 (configuration not stated)	0	0	0	0	?
CCc1ccc(NC(=O)C2=CC(c3cccs3)=NS(=O)(=O)N2C)cc1	?	0	0	?	-74.6!
CCC(C(=O)Nc1c(C)cccc1C)n1c(-c2ccc(=O)[nH]c2)nc2ccccc21 (configuration not stated)	0	0	0	-	0
COc1ccc2c(Sc3ccc(Cl)cc3)c(C(=O)N3CCC(C)CC3)[nH]c2c1	0	0	0	-	0
OC(CCN1CCC2CCC(C2)C1)c1ccc(Br)cc1 (configuration not stated)	0	?	0	31.6µM	0
CN1CCCN(c2cc(-c3ccc4ccccc4c3)nc3ccnn23)CC1	0	0	0	-	-91
Cc1ccc(C(=O)C(c2ccccc2)N2Cc3ccccc3C2=N)cc1 (configuration not stated)	0	32µM	?	?	-
SMILES	VACV mCherry inh	FMDV inh	Vaccinia Venus	HCV inhibitor	HCMV inh
Oc1ccc(C=NNC(=S)Nc2cccnc2)nc1	0	0	0	?	-69
O=C(NCC1CCCCC1)C1(CC2CC(c3cccc(Br)c3)=NO2)CCNCC1 (configuration not stated)	11µM	0	10µM	?	0
COc1cc2c(cc1NC(=O)c1cccc([N+](=O)[O-])c1C)oc1ccccc12	-	0	-	2µM	0
Cc1ccc(CNC(=O)c2ccc(Cn3c(=O)c4ccccc4n(CC(=O)Nc4c(C)cc(C)cc4C)c3=O)cc2)cc1	?	0	?	-	0
CCN(CC)S(=O)(=O)c1ccc(C(=O)Nc2cc3oc4ccccc4c3cc2OC)cc1	0	0	0	0	0
CCOC(=O)C1Nc2ccc(C(F)(F)F)cc2C2c3ccccc3CC12 (configuration not stated)	?	28.2µM	?	?	0
COC(=O)c1ccccc1NC(=O)C1CCCN(c2ncnc3onc(C)c23)C1 (configuration not stated)	0	?	0	-	0
CC(C)c1ccc(CN2CCC3(CCC(CNC(=O)c4ccn(C)n4)O3)CC2)cc1 (configuration not stated)	0	0	0	-	-
CC1CN=C(c2ccc(Cl)cc2)c2c3ccccc3nn21 (configuration not stated)	-	-	-	-	0
C[C@@H]1CN([C@H](C)CO)C(=O)c2cc(NC(=O)Nc3ccc(C(F)(F)F)cc3)ccc2O[C@H]1CN(C)S(=O)(=O)c1cccs1	0	0	?	?	0
COc1ccccc1C(=O)Nc1ccnn1C1CCN(C(=O)c2cnsn2)CC1	0	0	0	0	-103
COc1cccc(OC)c1OCCCN1CCC(Cc2ccccc2)CC1	0	0	0	11.2µM	0
Cc1ccc(C(=O)NCCn2cc(SCC(=O)N3CCOCC3)c3ccccc32)cc1	0	0	0	0	-63.1
